# According to the antibiotic and cytotoxicity screens of Wong et al. (2023):
# In all, about 39,000 compounds went through this assay and about 3,300 (8.5%) were called active. The entries come from a sample that favours actives as a whole.
# Tested on: HepG2
# Assay: cytotoxicity call (relative viability < 0.9)
# Conditions: 10 µM
row,SMILES,cytotoxicity call
1,CC(CCc1ccccc1)NC(C)C(O)c1ccc(O)cc1.Cl (stereo not given),inactive
2,CCCCC[C@H]1C(=O)O[C@H](C)[C@H](NC(=O)c2cccc(NC=O)c2O)C(=O)O[C@@H](C)[C@@H]1OC(=O)CC(C)C,active
3,Cn1cnc(CCN)c1,inactive
4,NC1(c2cccc(Cl)c2)CC1,inactive
5,CNC(=O)Oc1ccc2c(c1)C1(C)CCN(C)C1N2C (stereo not given),active
6,CCN1C[C@]23CNC[C@@H](C[C@H]2S1(=O)=O)O3,inactive
7,CC(C)(C)NCC(O)c1cc(Cl)c(N)c(Cl)c1.Cl (stereo not given),inactive
8,NC(=O)c1cn([C@@H]2O[C@H](CO)[C@@H](O)[C@H]2O)c2ncnc(N)c12,active
9,O=[N+]([O-])c1cc(O)c(O)c([N+](=O)[O-])c1,inactive
10,C=C(CCCCCCCCCCCCCCCC)OOC[C@@H](COP(=O)(ON)O[C@@H]1[C@H](O)[C@H](O)[C@@H](OP(=O)(O)ON)[C@H](OP(=O)(O)ON)[C@H]1O)OOC(=C)CC/C=C/C/C=C/C/C=C/C/C=C/CCCCC (stereo not given in full),active
11,O=C(O)/C=C/CO,inactive
12,CC(C)c1csc(CCN)n1,inactive
13,CO[C@H]1[C@H](O)[C@@H](O[C@H]2[C@@H](C)O[C@@H](O[C@H]3[C@H](C)O[C@H](O[C@H]4CC[C@@]5(C)[C@@H](CC[C@@]6(O)[C@@H]5C[C@@H](O)[C@]5(C)[C@]6(O)CC[C@@]5(O)[C@@H](C)O)C4)C[C@@H]3OC)C[C@H]2OC)O[C@@H](C)[C@H]1O,inactive
14,N=C(N)NO,inactive
15,CCOP(=S)(OCC)SCSP(=S)(OCC)OCC,inactive
16,CNC(C)C(O)c1ccccc1.Cl (stereo not given),inactive
17,C[C@@H]1CN([C@H](C)CO)C(=O)CCCn2nncc2CO[C@H]1CN(C)C(=O)Oc1cccc2ccccc12,inactive
18,CC(=O)OC[C@]12CCC(C)=C[C@H]1O[C@@H]1[C@H](O)[C@@H](OC(C)=O)[C@@]2(C)[C@]12CO2,active
19,CC(=O)OC1C(=O)C2(C)C(O)CC3OCC3(OC(C)=O)C2C(OC(=O)c2ccccc2)C2(O)CC(O)C(C)=C1C2(C)C (stereo not given),active
20,O=C(O)[C@H]1[C@H](C(=O)O)[C@H]2CC[C@@H]1O2,inactive
21,Cc1nnc([C@H]2CCCNC2)o1,inactive
22,Cl.NCCc1ccccc1,inactive
23,C=C(C)[C@H]1CN[C@H](C(=O)O)[C@@H]1CC(=O)O,inactive

row,SMILES,cytotoxicity call
1,N[C@@H](CO)Cc1ccccc1,inactive
2,C=CCOC(=O)[C@@H]1[C@@H](C(=O)OC)N(C)[C@@H](c2ccccc2)[C@]12C(=O)Nc1ccc(I)cc12,inactive
3,O=C1CO[C@H]2CNC[C@@H]2N1CC1CCCC1,inactive
4,CCn1nc(-c2cccnc2)nc2c(=O)n(C)c(=O)nc1-2,active
5,O=C(O)CC[N+](=O)[O-],inactive
6,CC[C@@H](C)C(=O)O[C@@H]1C[C@@]2(C)[C@H](c3ccoc3)OC(=O)C[C@]23O[C@@]2(C)O[C@]34[C@H](OC(=O)C(C)C)[C@@]3(O)[C@@H](OC(=O)[C@@]5(C)O[C@@H]5C)[C@@]5(C)C[C@]3(O)[C@@](C)([C@H]5CC(=O)OC)[C@@]14O2,inactive
7,O=[N+]([O-])c1cc([As](=O)(O)O)ccc1O,inactive
8,COC(=O)[C@H]1[C@H](CO)[C@H]2Cn3c(cccc3=O)[C@@H]1N2C(=O)C1CC1,inactive
9,COCCCNC(=O)[C@@]1(Cc2ccccc2N=[N+]=[N-])N=C(c2ccc(OCCCO)cc2)O[C@H]1c1ccccc1N=[N+]=[N-],inactive
10,CC1(C)OCC2(CNC2)CO1,inactive
11,C[C@H]1CN([C@@H](C)CO)C(=O)CCCn2nncc2CO[C@@H]1CN(C)C(=O)Oc1cccc2ccccc12,inactive
12,C/C=C(/C)C(=O)O[C@H]1CC[C@@]2(C)[C@@H]3CC[C@H]4[C@]5(O)C[C@H](O)[C@@]6(O)[C@@H](CN7C[C@@H](C)CC[C@H]7[C@@]6(C)O)[C@]5(O)C[C@@]42O[C@@]13O,inactive
13,CNC(=O)[C@H]1C[C@H]2CN(CC3CC3)C[C@H]1O2,inactive
14,C[C@H](CO)N1C[C@H](C)[C@H](CN(C)C(=O)Oc2ccccc2)OCc2ccccc2-c2c(n(C)c3ccccc23)C1=O,inactive
15,CCC(C)C1OC2(C=CC1C)CC1CC(CC=C(C)C(OC3CC(OC)C(OC4CC(OC)C(O)C(C)O4)C(C)O3)C(C)C=CC=C3COC4C(O)C(C)=CC(C(=O)O1)C34O)O2 (stereo not given) [ABAMECTIN (avermectin B1a shown) ],active
16,CN1C[C@H]2CN(Cc3nccn3C)C[C@H]2C1=O,inactive
17,CCC(c1cccc(O)c1)C(C)CN(C)C.Cl (stereo not given),inactive
18,CS(=O)(=O)c1ccc(C(=O)C2C(=O)CCCC2=O)c([N+](=O)[O-])c1,inactive
19,Cc1nc(-c2ccc(-c3ccc(C(=O)N4CCc5cc6c(cc54)C4(CCN(C)CC4)CO6)cc3)c(C)c2)no1,active
20,CN1C(=O)/C(=C/c2cn(CC(=O)N3CCOCC3)c3ccccc23)C(=O)NC1=S,inactive
21,NC[C@H](CC(=O)O)c1ccc(Cl)cc1,inactive
22,NCCc1nnc2n1CCCCC2,inactive
